Where “and” joins values, the source holds several entries; their conditions need not be identical. Identical values can stand only once. Counter-ions that a name gives are not always drawn.
Legend:
Assay in all cases: cell viability relative to vehicle control; higher = less cytotoxic
Conditions in all cases: 10 µM
K562 = test system: K562
Summary of the method: (§1)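 CRISPR-edited mutant clones and isogenic wild-type clones from four leukaemia lines were screened against Selleck bioactive, kinase and epigenetic probe libraries, with identity-inconsistent compounds excluded. Each compound was acoustically dispensed at a single 10 µM dose into 384-well plates holding 2000 cells in 50 µL medium per well. After 48 h the supernatant was removed and CellTiter-Glo luminescence was read. Viability was expressed as percent of the on-plate vehicle control and analysed in Genedata Screener.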

MARIMO = test system: MARIMO
Summary of the method: as §1

MOLM14 = test system: MOLM14
Summary of the method: as §1

OCI-AML2 = test system: OCI-AML2
Summary of the method: as §1

Row | SMILES | cell viability (K562; SRSF2 genotype: SRSF2 P95H/wt) | cell viability (K562; SRSF2 genotype: SRSF2 wt/wt) [%] | cell viability (MARIMO; SRSF2 genotype: SRSF2 P95H/wt) [%] | cell viability (MARIMO; SRSF2 genotype: SRSF2 wt/wt) [%] | cell viability (MOLM14; SRSF2 genotype: SRSF2 P95H/wt) [%] | cell viability (MOLM14; SRSF2 genotype: SRSF2 wt/wt) [%] | cell viability (OCI-AML2; SRSF2 genotype: P95H/wt) [%] | cell viability (OCI-AML2; SRSF2 genotype: wt/wt) [%]
1 | O[C@H]1[C@H]2c3cc4c(cc3CN3CCC(=C[C@@H]1O)[C@H]23)OCO4 [Lycorine] | 18.3% and 25.2% | 27.9 | 23 | 20.6 | 18.2 | 7.75 | 0.46 | 1.41
2 | Cc1ccc(Sc2ccccc2N2CCNCC2)c(C)c1 | 2.01% and 3.74% | 2.31 | 6.07 | 11.2 | 3.31 | 3.18 | 0.2 | 0.89
3 | Cc1cc(CS(=O)(=O)c2ccccc2)cc(OCc2ccc(CN3CCC[C@@H]3CO)cc2)c1 | 98.9% and 101% | 95.6 | 98.9 | 103 | 96.5 | 104 | 98.7 | 92.6
4 | c1ccc2c(Oc3nc(Nc4ccc(N5CCOCC5)cc4)c4ncn(C5CCCCC5)c4n3)cccc2c1 [Purmorphamine] | 91.9% and 105% | 98.2 | 86.5 | 94.4 | 45.9 | 48.7 | 58.9 | 64
5 | CN1C(N)=N[C@](C)(c2cc(NC(=O)c3ccc(F)cn3)ccc2F)CS1(=O)=O [Verubecestat (MK-8931)] | 92.7% and 98.7% | 98.3 | 88.9 | 96.1 | 94.4 | 100 | 99.9 | 97.1
6 | CC(C)(C)NS(=O)(=O)c1cncc(-c2cc(F)c3nc(N)nn3c2)c1 | 100% and 102% | 101 | 93.8 | 93.9 | 92.5 | 103 | 81.1 | 80.8
7 | C[C@H](NC(=O)c1c(N)nn2cccnc12)c1cc2cccc(C#Cc3cnn(C)c3)c2c(=O)n1-c1ccccc1 | 88.3% and 88.5% | 94.3 | 71 | 63.4 | 54.3 | 57.1 | 32.2 | 41.6
8 | CCN(CC)CCOC(=O)c1ccc(N)cc1Cl [Chloroprocaine HCl] | 95.2% and 93.5% | 97.1 | 103 | 115 | 98 | 99.3 | 90.7 | 113
9 | CC(=O)Oc1cccc2ccccc12 [1-Naphthyl acetate] | 90.4% and 85.3% | 95.8 | 92.4 | 97.5 | 93.7 | 93.8 | 93.3 | 90.8
10 | O=C1NC(=O)/C(=C/c2ccc3nccc(-c4ccncc4)c3c2)S1 | 62.8% and 84% | 69.7 | 54.6 | 50.5 | 40.1 | 42 | 25.4 | 28.8
11 | CCOc1nc2cccc(C(=O)OCc3oc(=O)oc3C)c2n1Cc1ccc(-c2ccccc2-c2noc(=O)[nH]2)cc1 [Azilsartan Medoxomil (TAK-491)] | 97.7% | 95.6 | 101 | 108 | 105 | 102 | 102 | 103
12 | CCCCNc1ncc(C(=O)NCc2ccc(-n3ccnc3)cc2)c(NC2CCC(O)CC2)n1 (configuration not stated) | 84.4% | 72.8 | 73 | 83.9 | 25.6 | 20.8 | 48.4 | 52.1
13 | CCCCC[C@](C)(O)/C=C/[C@@H]1[C@@H](C/C=C\CCCC(=O)O)[C@@H](O)C[C@H]1O [Carboprost] | 110% and 101% | 102 | 97.5 | 91.1 | 78.8 | 99.7 | 90.3 | 90.1
14 | CN(C)c1ccc2c(c1)Sc1cc(N(C)C)ccc1N2 [TRx0237 (LMTX) mesylate] | 35.5% and 35.7% | 20.9 | 20.4 | 18.9 | 5.72 | 2.96 | 6.33 | 10.7
15 | CCOC(=O)c1csc(Nc2ccc(Cl)cc2)n1 | 97.1% and 103% | 92.5 | 81 | 92.8 | 111 | 111 | 75.6 | 71.8
16 | COc1cc(O)c(C(=O)Nc2nc(C(=O)NCCN(C(C)C)C(C)C)cs2)cc1OC [Acotiamide hydrochloride] | 93.4% and 91.4% | 103 | 98 | 98.8 | 97 | 98.8 | 97.1 | 98.7
17 | CN(C)C(=N)NC(=N)N [Metformin hydrochloride (Glucophage)] | 108% | 110 | 108 | 110 | 105 | 104 | 102 | 116

Row | SMILES | cell viability (K562; SRSF2 genotype: SRSF2 P95H/wt) | cell viability (K562; SRSF2 genotype: SRSF2 wt/wt) [%] | cell viability (MARIMO; SRSF2 genotype: SRSF2 P95H/wt) [%] | cell viability (MARIMO; SRSF2 genotype: SRSF2 wt/wt) [%] | cell viability (MOLM14; SRSF2 genotype: SRSF2 P95H/wt) [%] | cell viability (MOLM14; SRSF2 genotype: SRSF2 wt/wt) [%] | cell viability (OCI-AML2; SRSF2 genotype: P95H/wt) [%] | cell viability (OCI-AML2; SRSF2 genotype: wt/wt) [%]
18 | Nc1cccc2c1C(=O)N(C1CCC(=O)NC1=O)C2=O (configuration not stated) [Pomalidomide] | 102% and 96.9% | 88 | 87.4 | 99 | 88.5 | 93.5 | 120 | 121
19 | CCCCC(=O)OCC(=O)[C@H]1[C@H](C)C[C@H]2[C@@H]3C[C@H](F)C4=CC(=O)C=C[C@]4(C)[C@@]3(F)[C@@H](O)C[C@@]21C [Diflucortolone valerate] | 96.5% and 92.7% | 104 | 95.1 | 98.2 | 92 | 96 | 99.4 | 118
20 | CCCN(CCC)C(=O)C1=Cc2ccc(-c3ccc(C(=O)N4CCCC4)cc3)cc2N=C(N)C1 [Motolimod (VTX-2337)] | 34.5% and 40.5% | 38.8 | 33.2 | 25.7 | 26.5 | 31 | 21.7 | 29
21 | CC(C)=C[C@H]1C[C@](C)(O)[C@@H]2[C@H]3CC[C@@H]4[C@@]5(C)CC[C@H](OC6OC[C@H](O)[C@H](O[C@@H]7O[C@H](CO[C@@H]8O[C@H](CO)[C@@H](O)[C@H](O)[C@H]8O)[C@@H](O)[C@H](O)[C@H]7O[C@@H]7OC[C@@H](O)[C@H](O)[C@H]7O)[C@H]6O[C@@H]6O[C@@H](C)[C@H](O)[C@@H](O)[C@H]6O)C(C)(C)[C@@H]5CC[C@@]4(C)C34CO[C@@]2(C4)O1 (some centres not stated) [Jujuboside A] | 109% and 107% | 102 | 101 | 104 | 109 | 102 | 91.6 | 101
22 | Cc1cc(N2CCN([C@@H]3CN[C@H](C(=O)N4CCSC4)C3)CC2)n(-c2ccccc2)n1 [Teneligliptin hydrobromide] | 90.4% and 78% | 83.5 | 86.8 | 95.5 | 84.8 | 89 | 94.2 | 91.8
23 | CCOC(=O)N[C@@H]1CC[C@@H]2[C@@H](C1)C[C@H]1C(=O)O[C@H](C)[C@H]1[C@H]2/C=C/c1ccc(-c2cccc(F)c2)cn1 | 80.4% and 87% | 80.8 | 83.3 | 82.5 | 81.6 | 83.6 | 65.1 | 64.7
24 | COc1ccc(COc2ccc(CC#N)cc2)cc1 | 103% | 97.9 | 96.4 | 108 | 114 | 110 | 96.3 | 82.9
25 | CC(=O)O[C@H]1C[C@@H]2CC[C@@H]3[C@H](CC[C@@]4(C)[C@H]3C[C@H]([N+]3(C)CCCCC3)[C@@H]4OC(C)=O)[C@@]2(C)C[C@@H]1N1CCCCC1 [Vecuronium Bromide] | 101% and 109% | 109 | 105 | 103 | 99.8 | 101 | 111 | 109
26 | CCCCCC(=O)O[C@]1(C(C)=O)CC[C@H]2[C@@H]3CCC4=CC(=O)CC[C@]4(C)[C@H]3CC[C@@]21C [Hydroxyprogesterone caproate] | 40.1% and 34.4% | 39.2 | 29.2 | 24.9 | 38.5 | 21 | 28.8 | 23.7
27 | O=c1ccc2ccc(OCCCCN3CCN(c4cccc5sccc45)CC3)cc2[nH]1 [Brexpiprazole] | 37.4% and 28.9% | 60.1 | 43.1 | 39.2 | 33 | 23.4 | 15.4 | 21.6
28 | C#CC1(O)CC[C@H]2[C@@H]3CCC4=CC(=O)CC[C@@H]4[C@H]3CC[C@@]21CC (some centres not stated) [Norgestrel] | 100% | 97.1 | 95.6 | 103 | 98.2 | 108 | 122 | 114
29 | O=c1cc(N2CCOCC2)oc2c(-c3ccccc3)cccc12 | 76.7% and 86.9% | 91.8 | 66.6 | 64.8 | 51.5 | 45.6 | 47.5 | 49.4
30 | NC(=O)c1cccnc1 [Nicotinamide (Vitamin B3)] | 106% and 112% | 113 | 107 | 103 | 105 | 104 | 104 | 111
31 | CCN(CC)c1ccc2c(-c3ccccc3C(=O)O)c3ccc(=[N+](CC)CC)cc-3oc2c1 [Rhodamine B] | 51.1% and 54.3% | 53 | 51.3 | 59.4 | 48.5 | 61 | 58.7 | 49.6
32 | CC(C)c1cccc(O)c(=O)c1 | 87.6% and 88.1% | 83.2 | 79.5 | 70.3 | 93.5 | 96.4 | 59.6 | 59.8
33 | COc1cc2c(cc1O)C[C@H]1c3cc(O)c(OC)cc3CC[N@@+]1(C)C2 [Phellodendrine] | 104% and 97.8% | 102 | 98.9 | 98.7 | 111 | 102 | 101 | 96.4
34 | CCOC(=O)[C@H](CCc1ccccc1)N[C@@H](C)C(=O)N1C(=O)N(C)C[C@H]1C(=O)O [Imidapril HCl] | 93.9% and 85.6% | 90.9 | 84.9 | 94.4 | 95.1 | 95.2 | 108 | 87.7

— the supplement of paper PMC10981050
